According to PubChem BioAssay AID493098 (Sanford-Burnham Center for Chemical Genomics, 2011):
In all, about 340,000 compounds went through this assay and about 1,700 (0.5%) were called active.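 How the source made its calls: active means compounds whose inhibition of the agonist-driven luminescence signal at 20 µM reaches about 50% (limit read from the data); inactive means the rest.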 What follows is part of a selection rich in actives, with near analogues and random picks from the rest.

Each compound was assayed against C-C chemokine receptor type 6 (Homo sapiens) (UniProt P51684) (assay: CCR6 receptor antagonists, primary screen, cell-based, CHO-K1, luminescence, beta-arrestin, uHTS (AID 493098;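 further: cells stimulated with CCL20 at 14 nM final; plate controls were DMSO with CCL20 for no effect and DMSO without agonist for full effect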)). Conditions: CHO-K1 CCR6 PathHunter beta-arrestin, CCL20-stimulated, at 20 µM, hits give high values.
C-C chemokine receptor type 6 (Homo sapiens), sequence (P51684 whole entry, looked up): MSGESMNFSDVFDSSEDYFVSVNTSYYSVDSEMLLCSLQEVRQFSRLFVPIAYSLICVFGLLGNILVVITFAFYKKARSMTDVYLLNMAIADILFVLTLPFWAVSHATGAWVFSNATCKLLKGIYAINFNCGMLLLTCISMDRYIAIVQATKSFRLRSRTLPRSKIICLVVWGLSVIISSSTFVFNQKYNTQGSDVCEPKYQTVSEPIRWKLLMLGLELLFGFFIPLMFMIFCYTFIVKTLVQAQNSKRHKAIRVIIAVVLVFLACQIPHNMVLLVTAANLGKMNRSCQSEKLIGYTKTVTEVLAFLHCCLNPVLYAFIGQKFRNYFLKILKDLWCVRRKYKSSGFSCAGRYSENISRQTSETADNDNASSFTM

SMILES | inhibition
O=C(CN1CCN(C(=S)NC2CCCC2)CC1)Nc1ccc(Oc2ccccc2)cc1 | 10.7% (inactive)
O=C(NN=Cc1ccc([N+](=O)[O-])cc1)C1CC1 | -1.3% (inactive)
COc1ccc(Nc2cc(=O)n(-c3ccccc3)c3c2c(=O)n(C)c(=O)n3C)cc1 | 2.01% (inactive)
COc1ccc2sc(-c3ccc(N(C)C)cc3)c(C#CCO)c2c1 | -34.2% (inactive)
COc1ccc2nc(Nc3nc(-c4cc5ccccc5oc4=O)cs3)sc2c1 | 54.4% (active)
O=[N+]([O-])c1ccc(O)c(/C=N/Nc2ccccc2[N+](=O)[O-])c1 | 55.9% (active)
COC(=O)C1NN=C(C(=O)c2ccc(Br)cc2)C1c1cccc(Br)c1 (stereo not drawn) | 52.8% (active)
CCN1CCN(C(=O)CSc2ccc(C)cc2)CC1 | 6.4% (inactive)
Cc1ccc(CS(=O)(=O)c2ncc(Cl)c(C(=O)Nc3nnc(C)s3)n2)cc1 | -7.39% (inactive)
O=C(CCC1CCN(C(=O)c2cccc(Cl)c2F)CC1)Nc1ccccc1 | 20.2% (inactive)
Cc1ccccc1CSCCNC(=O)c1ccc(N(C)S(=O)(=O)c2ccccc2)cc1 | 32.2% (inactive)
Cc1cccc(NC(=O)c2nc(S(=O)(=O)Cc3ccccc3)ncc2Cl)c1 | 82% (active)
COc1ccc(C(=O)NC(=S)NNC(=O)c2c(-c3ccccc3)noc2C)cc1 | 32.9% (inactive)
CC1(C)C=Cc2c(ccc3c2OC[C@@H](c2ccc(O)cc2O)C3)O1 | -20.6% (inactive)
CCn1nc(C)c(CN2CCN(Cc3ccc(OC)c(C)c3C)C(CCO)C2)c1C (stereo not drawn) | 5.51% (inactive)
CC(=O)c1cccc(NC(=O)N2CCCC2C(=O)NCCC(C)C)c1 (stereo not drawn) | 8% (inactive)
CCOC(=O)C1CCCN(C(=O)/C=C/c2ccc(OC)cc2)C1 (stereo not drawn) | 6.92% (inactive)
CCCn1c(C2CCCN2c2nc(-c3ccc(OC)cc3)cs2)nc2ccccc21 (stereo not drawn) | 22.3% (inactive)
COc1ccc(NC(=O)c2oc3ccc(S(=O)(=O)N4CCOCC4)cc3c2C)cc1 | 8.2% (inactive)
COc1ccccc1C1SCCN1C(=O)c1ccc([N+](=O)[O-])cc1 (stereo not drawn) | -4.39% (inactive)

SMILES | inhibition
COc1cc(CNc2ncn[nH]2)ccc1OCc1ccccc1C | -5.7% (inactive)
CCC(=C/c1sc2ccc3ccccc3c2[n+]1C)/C=C1\Sc2ccc3ccccc3c2N1C | 66.6% (active)
CN(C)S(=O)(=O)Oc1ccccc1C(=O)Nc1ccccc1Cl | 8.47% (inactive)
CCOc1ccc(C(=O)NC(=S)Nc2ccc(NC(=O)C(C)C)cc2)cc1[N+](=O)[O-] | 28.1% (inactive)
Cc1c(NC(=O)CSc2nnnn2-c2ccc(C(=O)O)cc2)c(=O)n(-c2ccccc2)n1C | 10.9% (inactive)
CNC(=S)Nc1ccc([N+](=O)[O-])cc1 | 7.58% (inactive)
CN(O)C(=S)c1ccccc1 | 95.7% (active)
CC(=O)c1sc(N/N=C\c2ccc(C)cc2)nc1C | 20.1% (inactive)
Cc1ccc2cccc(O)c2[n+]1[O-] | 54.9% (active)
Cc1ccc2c(c1)C1C[N+](C)(CC(=O)c3ccccc3)CCC1N2C(=O)c1ccccc1Cl (stereo not drawn) | 7.95% (inactive)
O=C(CC1OC(=O)c2ccccc21)NC1CCCCC1 (stereo not drawn) | 19.9% (inactive)
Cc1ccc(S(=O)(=O)N2CCC(Oc3ccc(-n4cnnn4)cc3)CC2)cc1 | 3.04% (inactive)
CC/C=C/C(=O)N1CC2(CC(c3cccc(NC(=O)CC)c3)=NO2)C[C@H]1C(N)=O (stereo partly drawn) | 3.3% (inactive)
CCC(=O)Nc1nc(C)c(C(=O)Nc2cccc(Cl)c2)s1 | 5.65% (inactive)
Cc1cccc(NC(=O)Cc2ccc(Br)cc2)n1 | 13.2% (inactive)
Cc1cc(C)nc(SCc2ccccc2C#N)n1 | -11.7% (inactive)
O=C1Nc2ccc(Br)cc2/C1=N/N=C/C1=C(N2CCOCC2)C(=C\c2ccccc2)/CC1 | 55.1% (active)
O=C(C1CC1)N1N=C(c2ccc(Br)cc2)CC1(O)C(F)(F)F (stereo not drawn) | 2.39% (inactive)
COc1ccc(N2CCN(CCNC(=O)c3nnc(Cc4c(F)cccc4Cl)o3)CC2)cc1 | 14.8% (inactive)
Cc1cccc(C)c1N1CCN(S(=O)(=O)N2CCCCC2)CC1 | 18.8% (inactive)

SMILES | inhibition
COC(=O)c1ccc(NC(=O)CSc2nncc3ccc(OC)c(OC)c23)cc1 | -2.84% (inactive)
CCOc1cc(C(=O)OCC(=O)Nc2cccc(C)c2)ccc1OCC(=O)N1CCOCC1 | 1.35% (inactive)
COC(=O)C1=C(C)N(C)C(C)=C(C(=O)OC)C1c1cccc(Br)c1 | 36.4% (inactive)
COc1cccc(NC(=O)c2cc(S(=O)(=O)N3CCc4ccccc43)cn2C)c1 | -11.8% (inactive)
COc1ccc(CCC(=O)c2ccc(OC)cc2)cc1 | 11.9% (inactive)
CN(CC(=O)Nc1cccc(F)c1)C(=O)C1CSC2(C)CCC(=O)N12 (stereo not drawn) | 9.77% (inactive)
N#C/C(=C\C1=C(N2CCOCC2)C(=C\c2ccccc2)/CC1)C(=O)Nc1ccccc1F | 37.8% (inactive)
CCN(CC)CCCSc1nc2ccccc2s1 | -12.8% (inactive)
O=C(NNc1cc(Cl)ccc1Cl)c1cccnc1Cl | 13.2% (inactive)
NCC(=O)c1cccc2ccc[n+]([O-])c12 | -4.01% (inactive)
O=C(CO/N=C/c1ccc(OC(F)F)cc1)NCc1ccc(F)cc1 | 16.1% (inactive)
Cc1cccc(N(C)C(=O)c2cc(S(=O)(=O)N3CCCCC3)c[nH]2)c1 | -9.41% (inactive)
O=C(c1ccc(Cl)cc1)N1N=C(c2ccccn2)CC1(O)C(F)(F)F (stereo not drawn) | 57.1% (active)
NS(=O)(=O)c1ccc(NC(=S)NNC(=O)c2cccs2)cc1 | 31.7% (inactive)
O=[N+]([O-])c1cc(Br)c(O)c(/C=N/Nc2nc3ccccc3s2)c1 | 54.2% (active)
O=C(CN(Cc1ccc(Br)cc1)S(=O)(=O)c1ccccc1)NCc1ccncc1 | 28.9% (inactive)
CN(CC(=O)Nc1ccc(OC(F)F)cc1)S(=O)(=O)/C=C/c1ccccc1 | 59.9% (active)
CCOc1ccc(C(=O)Nc2nccs2)cc1[N+](=O)[O-] | 4.46% (inactive)
